Hit rate of the full screen: of about 5,500 compounds, about 2,000 (36%) were called active. Roughly 18% stayed inconclusive and do not appear here. No stated cut-off is given here; in the data, active means normalized growth mostly below about 0.91 (no sharp cut-off); inconclusive means no clear call, values can overlap the other calls; inactive means mostly above about 0.92. The list shows a part of the results.
Experiment: chemical genetic growth profiling, strain panel (AID 1159580);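 further: tested at 20 µM; growth read once vehicle control cultures reached saturation at 30 °C; 1 = growth at the plate median or of vehicle wells; lower values mean less growth of the strain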
Conditions: S. cerevisiae deletion strains, growth OD

Measured: normalized growth

CCOc1ccc(C(=O)c2ccc(OC)c(O)c2O)cc1
inactive: locus YAL021C, strain ccr4, active compounds read low 0.958 | locus YAL026C, strain drs2, active compounds read low 0.966 | locus YAL030W, strain snc1, active compounds read low 1.02 | locus YBL061C, strain skt5, active compounds read low 0.994 | locus YBR009C, strain hhf1, active compounds read low 0.962 | locus YBR023C, strain chs3, active compounds read low 0.977 | locus YBR171W, strain sec66, active compounds read low 1.02 | locus YBR231C, strain swc5, active compounds read low 0.939 | locus YBR279W, strain paf1, active compounds read low 0.973 | locus YCL011C, strain gbp2, active compounds read low 0.991 | locus YCL016C, strain dcc1, active compounds read low 0.973 | locus YCL061C, strain MRC1, active compounds read low 0.993 | locus YCL069W, strain vba3, active compounds read low 1.01 | locus YCR088W, strain abp1, active compounds read low 1.02 | locus YDL005C, strain med2, active compounds read low 1.05 | locus YDL040C, strain nat1, active compounds read low 1.01 | locus YDR001C, strain nth1, active compounds read low 1.03 | locus YDR069C, strain doa4, active compounds read low 0.974 | locus YDR137W, strain rgp1, active compounds read low 0.913 | locus YDR159W, strain sac3, active compounds read low 1.05 | locus YDR297W, strain sur2, active compounds read low 1.01 | locus YDR334W, strain swr1, active compounds read low 1.02 | locus YDR335W, strain msn5, active compounds read low 0.993 | locus YDR392W, strain spt3, active compounds read low 0.795 | locus YEL003W, strain gim4, active compounds read low 0.964 | locus YEL037C, strain rad23, active compounds read low 1.01 | locus YEL061C, strain CIN8 (second series), active compounds read low 1.02 | locus YER015W, strain faa2, active compounds read low 0.934 | locus YER016W, strain bim1, active compounds read low 1.01 | locus YER111C, strain swi4, active compounds read low 1.03 | locus YFR010W, strain ubp6, active compounds read low 1.01 | locus YGL167C, strain pmr1, active compounds read low 0.997 | locus YGL173C, strain kem1, active compounds read low 0.999 | locus YGL227W, strain vid30, active compounds read low 1.03 | locus YGL240W, strain doc1, active compounds read low 0.982 | locus YGL253W, strain hxk2, active compounds read low 1 | locus YHR013C, strain ard1, active compounds read low 0.961 | locus YHR027C, strain rpn1, active compounds read low 1.01 | locus YHR030C, strain SLT2, active compounds read low 0.892 | locus YHR079C, strain IRE1, active compounds read low 0.913 | locus YHR142W, strain chs7, active compounds read low 0.963 | locus YJL092W, strain hpr5, active compounds read low 1.02 | locus YJL095W, strain BCK1 (second series), active compounds read low 0.987 | locus YJL095W, strain BCK1, active compounds read low 0.923 | locus YJL115W, strain asf1, active compounds read low 1.04 | locus YJL129C, strain trk1, active compounds read low 1.04 | locus YJL154C, strain vps35, active compounds read low 1.03 | locus YJL164C, strain tpk1, active compounds read low 0.964 | locus YJL166W, strain qcr8, active compounds read low 0.959 | locus YJL187C, strain SWE1, active compounds read low 1 | locus YJR066W, strain TOR1, active compounds read low 0.826 | locus YKL160W, strain elf1, active compounds read low 0.951 | locus YKR026C, strain gcn3, active compounds read low 1.03 | locus YKR091W, strain srl3, active compounds read low 1.02 | locus YLL001W, strain dnm1, active compounds read low 0.981 | locus YLL026W, active compounds read low 1.03 | locus YLL041C, strain sdh2, active compounds read low 1.01 | locus YLR027C, strain aat2, active compounds read low 0.986 | locus YLR113W, strain HOG1, active compounds read low 0.953 | locus YLR221C, strain rsa3, active compounds read low 0.977 | locus YLR258W, strain gsy2, active compounds read low 1 | locus YLR262C, strain YPT6 (second series), active compounds read low 0.875 | locus YLR320W, strain mms22, active compounds read low 0.949 | locus YLR342W, strain FKS1, active compounds read low 0.958 | locus YLR357W, strain rsc2, active compounds read low 0.949 | locus YLR370C, strain arc18, active compounds read low 1.02 | locus YLR384C, strain iki3, active compounds read low 1.02 | locus YML120C, strain ndi1, active compounds read low 0.997 | locus YMR125W, strain sto1, active compounds read low 1.02 | locus YMR129W, active compounds read low 1.01 | locus YMR205C, strain PFK2, active compounds read low 1.01 | locus YMR231W, strain pep5, active compounds read low 0.992 | locus YNL071W, strain lat1, active compounds read low 0.972 | locus YNL183C, strain NPR1, active compounds read low 0.866 | locus YNL248C, strain rpa49, active compounds read low 1.03 | locus YNL322C, strain KRE1 (second series), active compounds read low 1.03 | locus YNR049C, strain mso1, active compounds read low 1.06 | locus YOR001W, strain rrp6, active compounds read low 0.996 | locus YOR070C, strain gyp1, active compounds read low 0.989 | locus YOR080W, strain dia2, active compounds read low 1.04 | locus YOR083W, strain WHI5, active compounds read low 0.953 | locus YOR106W, strain vam3, active compounds read low 0.892 | locus YOR231W, strain MKK1, active compounds read low 0.94 | locus YOR265W, strain rbl2, active compounds read low 1.01 | locus YOR270C, strain vph1, active compounds read low 0.918 | locus YOR290C, strain snf2, active compounds read low 0.955 | locus YPL078C, strain atp4, active compounds read low 0.957 | locus YPL106C, strain sse1, active compounds read low 0.957 | locus YPL240C, strain hsp82, active compounds read low 1.01 | locus YPL256C, strain CLN2, active compounds read low 0.954
active: locus YDR195W, strain ref2 1.15 [resistant] | locus YER155C, strain BEM2 (second series), active compounds read low 0.842 | locus YMR058W, strain fet3, active compounds read low 0.818 | locus YNL209W, strain ssb2, active compounds read low 0.909 | locus YPL051W, strain arl3, active compounds read low 0.878
